Compound activity from PubChem.
Compounds with a hit are over-represented: about 0.93% of the library has one in this group of screens.
Jurkat NFkB inh: inhibitors of the PMA/ionomycin-induced NF-kB reporter in Jurkat cells; PMA/ionomycin-induced NF-kB luciferase reporter, luminescence; inhibition, % at 4 µM; 0.53% of 330,000 active; in the data active means inhibition above about 50%
HIF activator: HIF pathway transcriptional activation; activation, % at 7.5 µM (by protocol); U2OS HRE-luciferase reporter, luminescence; normalized: DMSO 0%, desferrioxamine 100%; 0.32% of 300,000 active;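 active means mean activation of at least 10% of the iron chelator positive control signal, with at least half of replicates also reaching 10%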
CFTR F508del cor: correctors of CFTR F508del function in bronchial epithelial cells. CFBE cells, YFP halide quenching; stimulated with forskolin plus potentiator P3; % fluorescence drop versus neutral controls. activity (quench increase), % at 7.58 µM. 0.36% of 350,000 active. AID 720511;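 active means mean added fluorescence quench of at least 8% versus neutral control, with both replicates also reaching 8%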;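 further: cells transiently co-express mutant CFTR-F508del with the halide-sensitive YFP; corrector assay measuring rescue of mutant channel to the surface after 24 h compound exposure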
697 NFkB inh: inhibitors of the PMA/ionomycin-induced NF-kB reporter in 697 B cells | 697 B-cell NF-kB luciferase reporter, 16 h | inhibition, % at 4 µM | 0.33% of 330,000 active | AID 435022; in the data active means inhibition above about 35%
Jurkat NFkB conf: inhibitors of the PMA/ionomycin-induced NF-kB reporter in Jurkat cells, retest. Jurkat NF-kB luciferase, 16 h. inhibition, % at 4 µM. shares compounds with Jurkat NFkB inh. 27% of 2,700 active;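 active means inhibition reaching about 45% at 4 µM in either replicate, limit read from the data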
A number is an active result; – = inactive; · = no result given.

SMILES | Jurkat NFkB inh | HIF activator | CFTR F508del cor | 697 NFkB inh | Jurkat NFkB conf
O=C(c1ccccn1)N1CC(=O)N2[C@H](CO)[C@@H](c3ccc(C#Cc4ccccc4)cc3)[C@@H]2C1 | · | · | – | · | ·
CCNC(=O)[C@@H]1[C@@H](CO)[C@@H]2Cn3c(ccc(-c4cncnc4)c3=O)[C@@H]2N1C(=O)c1ccccc1F | · | · | – | · | ·
OCCCNc1ncnc2c1cnn2-c1ccc(Cl)cc1 | – | – | – | – | –
O=C(CCCc1ccccc1)c1ccccc1 | – | – | – | – | –
CC(C)(C)c1ccc(C(=O)Nc2ccc(Cl)cc2)cc1 | – | – | – | – | –
O=C(NCC[C@@H]1CC[C@@H](NS(=O)(=O)c2ccc(F)cc2)[C@@H](CO)O1)Nc1ccc(F)cc1 | · | · | – | · | ·
C/C=C/c1ccc([C@H]2[C@@H](CO)N(C(=O)c3cnccn3)C23CN(C(=O)C2CC2)C3)cc1 | · | · | – | · | ·
COc1ccc(N2CCN(C(=O)NC(=O)c3ccc(Cl)cc3)CC2)cc1 | – | – | – | – | ·
COc1ccc2cc(C3=CCCCC3)ncc2c1 | – | · | – | – | –
CCOC(=O)NC1CCc2cc(OC)c(OC)c(OC)c2-c2ccc(SC)c(=O)cc21 (stereo not drawn) | · | · | – | · | ·
COc1ccc(OC)c(NS(=O)(=O)c2ccc(N3CCCC3=O)cc2)c1 | 54.5 | – | · | – | 55.4
COc1ccc2cc(-c3ccsc3)ncc2c1 | – | · | – | – | –
CCCSc1nc(N)c2c3c(sc2n1)CN(C)CC3 | – | – | · | – | ·
Cc1cnc(C(=O)Nc2ccc(N3CCN(C(=O)OC(C)(C)C)CC3)cc2)cn1 | 64 | – | · | – | –
COc1cc(C(=O)Nc2ccccc2NC(=O)c2cc(OC)c(OC)c(OC)c2)cc(OC)c1OC | – | – | – | – | ·
C[C@@H]1CCCCO[C@H](CN(C)Cc2ccc(Cl)c(Cl)c2)[C@H](C)CN([C@@H](C)CO)C(=O)c2cc(NS(C)(=O)=O)ccc2O1 | · | · | – | · | ·
COc1cc(CN2CC3(CCN(C(=O)CN4CCOCC4)CC3)c3c(n(C)c4cc(OC)ccc34)[C@H]2CO)cc(OC)c1 | · | · | – | · | ·
O=c1[nH]c(Nc2ccccn2)cc2ccccc12 | – | – | – | – | ·
COc1cccc(C#Cc2ccc([C@H]3[C@H](CO)N4C(=O)CN(C(C)=O)C[C@@H]34)cc2)c1 | · | · | – | · | ·
O=C1C=C(N(CCO)Cc2ccccc2)c2ccccc2C1=O | · | – | · | · | ·
O=C(Cc1cccnc1)N1CC(=O)N2[C@H](CO)[C@@H](c3ccc(C#CC4CCCC4)cc3)[C@H]2C1 | · | · | – | · | ·
O=C(Nc1ccon1)c1cc2c(s1)CCCC2 | – | – | – | – | –
Cc1cc(N2CCN(C(=O)c3ccco3)CC2)n2ncc(-c3ccccc3)c2n1 | – | – | · | – | ·
CO[C@H]1CC[C@H]2CCN(C)C(=O)[C@H](C)[C@@H](OC)CN(C)C(=O)c3cc(C#N)ccc3OC[C@H]1O2 | · | · | – | · | ·
O=C(N[C@@H]1CC[C@@H](CCNC(=O)C2CC2)O[C@H]1CO)c1ccncc1 | · | · | – | · | ·
SMILES | Jurkat NFkB inh | HIF activator | CFTR F508del cor | 697 NFkB inh | Jurkat NFkB conf
O=C(CCCC(=O)c1ccc(O)cc1)c1ccc(O)cc1 | – | – | – | – | –
COCCn1c(C)cc(C2=NNC(=Nc3ccccc3F)SC2)c1C | 69 | – | · | – | 88
CCOC(=O)N1CCN(c2c(NCc3ccc(F)cc3)c(=O)c2=O)CC1 | 60.9 | – | – | – | –
COc1cccc(S(=O)(=O)N(C)C[C@H]2Oc3ncc(-c4cccc(C(=O)N(C)C)c4)cc3C(=O)N([C@H](C)CO)C[C@@H]2C)c1 | · | · | – | · | ·
COc1cc(C(=O)Oc2ccccc2/C=N/NC(=O)c2ccc(C)c(Cl)c2)cc(OC)c1OC | – | – | · | – | ·
O=C(N/N=C/c1c(O)ccc2ccccc12)c1cccc(C(F)(F)F)c1 | 51.8 | 13.9 | · | – | 73.9
CCCN1C[C@H](C)[C@H](OC)CN(C)C(=O)c2ccc(NC(=O)c3ccccc3)cc2OC[C@@H]1C | · | · | – | · | ·
C[C@H](CO)N1C[C@H](C)[C@H](CN(C)S(=O)(=O)c2ccc(Cl)cc2)Oc2ccc(NC(=O)NC3CCCCC3)cc2CC1=O | · | · | – | · | ·
Cc1ccc(O)c(NC(=O)C2CC(c3cccc(Br)c3)=NO2)c1 (stereo not drawn) | 63 | – | – | – | –
CCOc1cc(S(=O)(=O)NCc2ccc(OC)cc2)c(OCC)cc1-n1cnnn1 | 56.8 | – | · | – | –
CS(=O)(=O)N1CC2(C1)[C@H](c1ccccc1)[C@H](CO)N2CC1CC1 | · | · | – | · | ·
COc1cccc(C#Cc2cnc3c(c2)C(=O)N([C@@H](C)CO)C[C@@H](C)[C@H](CN(C)C(=O)C2CC2)O3)c1 | · | · | – | · | ·
COc1cc(C2C(C#N)=C(N)Oc3cc(N(C)C)ccc32)cc2c1OCO2 (stereo not drawn) | 67 | – | · | – | 48
CC(C)C#Cc1ccc2c(c1)O[C@H](CN(C)C(=O)c1cccc(F)c1)[C@@H](C)CN([C@H](C)CO)S2(=O)=O | · | · | – | · | ·
N#CCC(CNc1ncc(C(F)(F)F)cc1Cl)OC(=O)c1cccc(C(F)(F)F)c1 (stereo not drawn) | 60 | · | – | – | –
O=C(NC1CCCCC1)c1ccc(-c2ccccc2F)o1 | – | · | – | – | –
CCOc1ccc(C)cc1S(=O)(=O)n1cnc2ccccc21 | 54 | – | 9.9 | – | –
CC(C)NC(=O)Nc1ccc2c(c1)C(=O)N([C@H](C)CO)C[C@@H](C)[C@H](CN(C)Cc1ccc(Cl)c(Cl)c1)OCCCC[C@H](C)O2 | · | · | – | · | ·
O=C(Nc1ccc(-c2nc3ccccc3o2)cc1)c1cccnc1 | – | – | · | – | ·
COc1ccc([N+](=O)[O-])cc1Nc1c2ccccc2nc2ccccc12 | 58.8 | – | 13.2 | – | –
Cc1ccc(C(=O)Nc2ccc(Cl)cc2C(F)(F)F)c(Cl)c1 | – | – | · | – | ·
O=C(Nc1ccncc1)c1ccc(Cl)c(S(=O)(=O)N2CCc3ccccc32)c1 | 60 | – | – | – | 79
O=C(C[C@H]1CC[C@H](NS(=O)(=O)c2ccccc2)[C@@H](CO)O1)NCc1ccncn1 | · | · | – | · | ·
C[C@@H]1CN([C@@H](C)CO)C(=O)c2cccc(NC(=O)NC3CCCCC3)c2O[C@H]1CN(C)Cc1ccc(C(F)(F)F)cc1 | · | · | – | · | ·
O=C(NCC(c1ccco1)N1CCc2ccccc21)C(=O)Nc1ccc(F)cc1F (stereo not drawn) | 60 | – | – | – | –
SMILES | Jurkat NFkB inh | HIF activator | CFTR F508del cor | 697 NFkB inh | Jurkat NFkB conf
COc1ccc(OC)c(Nc2c3ccccc3nc3ccccc23)c1 | – | – | – | – | ·
O=C(Nc1ccc(F)cc1)N[C@@H]1C[C@@H]2O[C@H](CO)CC[C@@H]2O[C@@H]1CCc1ccc(-c2ccccc2)cc1 | · | · | – | · | ·
COc1ccccc1NC(=O)Cn1nnc(C(=O)NCc2cccs2)c1N | 52.8 | – | – | – | 62.6
CC(C)c1ccc(C2C3=C(COC3=O)Nc3cc4c(cc32)OCO4)cc1 (stereo not drawn) | 69.9 | – | – | – | –
CC1CCN(c2ccc3c(c2)S(=O)(=O)c2ccccc2C3=O)CC1 | – | – | – | – | –
CN(C)S(=O)(=O)c1ccc(Nc2nc(C3CC3)nc3c2nnn3Cc2ccccc2Cl)cc1 | 57 | – | · | – | 65
COc1ccc(COC(=O)c2cc([N+](=O)[O-])ccc2N2CCOCC2)cc1F | 93 | – | – | – | 65
O=C(Cc1ccncc1)NCC[C@@H]1CC[C@H](NC(=O)Nc2cccc(F)c2)[C@H](CO)O1 | · | · | – | · | ·
